40 compounds from PubChem BioAssay (EPA / NIEHS) can be followed below.

Calls of active or inactive are those of the source. The calls were made as follows: active = hit-call score of the fitted dose curve at least 0.9, where 1 is the maximum; inactive = score below 0.9.

The assay in a line: APR_HepG2_MitoticArrest_1hr: Apredica 1-hour HepG2 Assay for Mitotic Arrest (AID 2282672). The following applies: high-content imaging, actives raise or lower the signal. As to the method:
APR_HepG2_1hr is a cell-based, multiplexed-readout assay that uses HepG2, a human liver cell line, with measurements taken at 1 hour after chemical dosing in a 384-well plate.APR_HepG2_MitoticArrest_1hr is one of 10 assay component(s) measured or calculated from the APR_HepG2_1hr assay. It is designed to make measurements of cell phenotype, a form of morphology reporter, as detected with fluorescence intensity signals by HCS Fluorescent Imaging technology.Data from the assay component APR_HepG2_MitoticArrest_1hr was analyzed into 1 assay endpoint. This assay endpoint, APR_HepG2_MitoticArrest_1hr, was analyzed with bidirectional fitting relative to DMSO as the negative control and baseline of activity. Using a type of morphology reporter, measures of protein for gain or loss-of-signal activity can be used to understand the signaling at the pathway-level as they relate to the gene . Furthermore, this assay endpoint can be referred to as a primary readout, because this assay has produced multiple assay endpoints where this one serves a signaling function. To generalize the intended target to other relatable targets, this assay endpoint is annotated to the cell cycle intended target family, where the subfamily is arrest.
Cells were treated with dimethyl sulfoxide (DMSO) as a solvent control at a final concentration of 0.5% v/v or with compounds in DMSO with a resulting final DMSO concentration of 0.5% v/v. Compound treatment was done at concentrations of 0.39, 0.78, 1.56, 3.12, 6.24, 12.5, 25, 50, 100, and 200 uM in duplicate on each plate. Cells were treated with compounds for 1, 24, or 72 hr. Carbonyl […] m-chloro-phenylhydrazone (CCCP) and taxol were used as positive controls for mitochondrial function and cytoskeletal stability, respectively; DMSO served as the negative control for this experiment. Cells were fixed by the direct addition of 50 uL formaldehyde in Hank's Balanced Salt Solution (HBSS) to a final concentration of 3.7%. After incubation in the fixation medium for 30 min at room temperature (293-298 K), cells were rinsed twice with HBSS and treated with cell permeabilization buffer (16 uL of 0.5% Triton X-100) for 10 min at room temperature (293-298 K) before labeling. For mitochondrial membrane potential and mitochondrial measurements, pre-fixed cells were incubated with 50 uL of MitoTracker Red CMXRos (Invitrogen) at a concentration of 250 nM for 30 min before fixation. In the remaining cases, post-fixed cells were labeled by incubation with a multiplexed mixture of primary antibodies in HBSS for 60 min at room temperature (293-298 K) to detect immunoreactivity of c-Jun (1:500), phospho-histone H3 (1:100), phospho-histone H2A.x (1:200), p53 (1:400), alpha-tubulin (1:200) and Hoechst 33342 (2 ug/mL). Cells were labeled for multiplexed imaging on two separate plates: a) Hoechst 33342, MitoTracker Red, phospho-histone H3, and alpha-tubulin, and b) Hoechst 33342, phospho-histone H2A.x, and c-Jun. A final rinse with HBSS (50 uL) was performed before analysis. The primary and secondary antibodies for the proteins were phospho-histone H3 (rabbit anti-phospho-histone H3 and FITC-donkey anti-rabbit IgG), phospho-histone H2A.x (mouse anti-phospho-histone H2A.x and FITC-donkey anti-mouse IgG), c-Jun (rabbit anti-phospho-c-Jun and Cy3-donkey anti-rabbit IgG), p53 (sheep anti-p53 and Cy5-donkey anti-sheep IgG), alpha-tubulin (mouse anti-alpha-tubulin and Cy5-donkey anti-mouse IgG). These antibodies are available as the CellCiphr HepG2 assay kit (Millipore).Digital images of each well were captured using a Cellomics ArrayScan VTI (Thermo Scientific Cellomics) (0.8 NA objective, 0.63x optical coupler, and XF-93 filter set) at 20x magnification. The images were acquired using the autofocus feature of the ArrayScan instrument, which entails the following steps. First, the camera focuses on channel 1 (Hoechst 33342), where nuclei are identified. Second, a Z offset of 1 um is used for capturing mitochondria (MitoTracker Red). […]
In the case of `COC(=O)NC(=S)Nc1ccccc1NC(=S)NC(=O)OC`, the compound was classed as inactive.
The value for `CN=C=S` was “inactive”.
The result for `CCCN(CC)CC1COC2(CCC(C(C)(C)C)CC2)O1` (stereo not given) reads “inactive”; that for `COCc1cnc(C2=NC(C)(C(C)C)C(=O)N2)c(C(=O)O)c1` (stereo not given), “inactive”.
The value for `CC1(C)C(C=C(Cl)Cl)C1C(=O)OC(C#N)c1cccc(Oc2ccccc2)c1` (stereo not given) was “inactive”.
With `CC(C)Oc1cccc(NC(=O)c2ccccc2C(F)(F)F)c1`, the outcome was inactive.
The result for `O=C1C2CC=CCC2C(=O)N1SC(Cl)(Cl)Cl` (stereo not given) reads “inactive”.
Consider `CC(C)C1(C)N=C(c2ncccc2C(=O)O)NC1=O` (stereo not given), for which the compound was called inactive.
The result for `C=CCOC(=O)C(C)(C)OC(=O)c1cc(-n2c(=O)cc(C(F)(F)F)n(C)c2=O)ccc1Cl` reads “inactive”; that for `Cc1cc(C)nc(Nc2ccccc2)n1`, “inactive”; that for `CC(C)N1C(=O)c2ccccc2NS1(=O)=O`, “inactive”.
With `Nc1cnn(-c2ccccc2)c(=O)c1Cl`, the outcome was inactive.
For the compound `CN/C(=N\[N+](=O)[O-])NCc1cnc(Cl)s1`, the outcome was inactive.
The value for `COCC(=O)N(c1c(C)cccc1C)C(C)C(=O)OC` (stereo not given) was “inactive”; that for `CSC(=O)c1c(C(F)F)nc(C(F)(F)F)c(C(=O)SC)c1CC(C)C` was “inactive”.
Take `COC(=O)c1c(C(F)F)nc(C(F)(F)F)c(C2=NCCS2)c1CC(C)C`: the result was inactive.
The result for `Cn1c(-c2ccccc2)cc(-c2ccccc2)[n+]1C` reads “inactive”.
As to `Nc1c(Cl)c(F)nc(OCC(=O)O)c1Cl`, the result was inactive.
The value for `CCN(CC)c1nc(C)cc(OP(=S)(OC)OC)n1` was “inactive”; that for `CC1(C)CCC(=Cc2ccc(Cl)cc2)C1(O)Cn1cncn1` (stereo not given) was “inactive”; that for `CCC(C)n1c(=O)[nH]c(C)c(Br)c1=O` (stereo not given) was “inactive”.
The result for `CNC(=O)N(C)c1nnc(C(C)(C)C)s1` reads “inactive”; that for `CCCCC(C#N)(Cn1cncn1)c1ccc(Cl)cc1` (stereo not given), “inactive”; that for `COP(=O)(OC)O/C(C)=C/C(=O)N(C)C`, “inactive”.
In the case of `CCCC(=NOCC)C1=C(O)CC(CC(C)SCC)CC1=O` (stereo not given), the compound was classed as inactive.
Consider `CC(C)Nc1nc(Cl)nc(NC(C)C)n1`, for which the compound was called inactive.
The value for `CCOc1nc(F)cc2nc(S(=O)(=O)Nc3c(Cl)cccc3Cl)nn12` was “inactive”; that for `COP(=S)(OC)SCn1nnc2ccccc2c1=O` was “inactive”.
The result for `COC(=O)N(C(=O)N1CO[C@@]2(C(=O)OC)Cc3cc(Cl)ccc3C2=N1)c1ccc(OC(F)(F)F)cc1` reads “inactive”.
The result for `Cc1ccc(N=CN(C)C=Nc2ccc(C)cc2C)c(C)c1` reads “inactive”; that for `O=c1n(Cl)c(=O)n(Cl)c(=O)n1Cl`, “inactive”; that for `CO/N=C(/C1=NOCCO1)c1ccccc1Oc1ncnc(Oc2ccccc2Cl)c1F`, “inactive”.
Consider `Nc1c(Cl)c(Cl)nc(C(=O)O)c1Cl`, for which the compound was called inactive.
The result for `COP(=S)(OC)Oc1ccc([N+](=O)[O-])c(C)c1` reads “inactive”; that for `COc1ccc(-c2ccccc2)cc1NNC(=O)OC(C)C`, “inactive”; that for `CS(=O)(=O)c1ccc(C(=O)C2C(=O)CCCC2=O)c([N+](=O)[O-])c1`, “inactive”.
The value for `CCOP(=S)(OCC)Oc1nc(Cl)n(C(C)C)n1` was “inactive”; that for `CC1(C)CON(Cc2ccccc2Cl)C1=O` was “inactive”.
The value for `CCOC(=O)C(C)OC(=O)c1cc(Oc2ccc(C(F)(F)F)cc2Cl)ccc1[N+](=O)[O-]` (stereo not given) was “inactive”; that for `Cc1c(COC(=O)[C@@H]2[C@H](/C=C(\Cl)C(F)(F)F)C2(C)C)cccc1-c1ccccc1` was “inactive”.
